Several values for one entry are separate records, joined by “and”; a condition that tells them apart may be missing. Equal entries are not always repeated. The list shows a part of the results. A number with no mark means an inactive call. Activity calls are given as the source filed them. Rule as the data show it: active = inhibition above about 32%; inactive = the rest.

This assay concerns Botulinum neurotoxin type A light chain protease (Clostridium botulinum A str. ATCC 3502). The assay can be described thus: inhibition of botulinum toxin A LC protease – biochemical, flow cytometry, cherry pick 1, confirmation (AID 602139). The conditions noted are these: multiplex microsphere protease assay, at 10 µM, active compounds read high. A general note: In flow cytometry, cells or beads pass a laser one at a time.
By inhibition is commonly meant the change of the read-out against control, counted positive when it falls. Consider `COc1ccc(Br)cc1CNCCc1cccc(Cl)c1`, for which the inhibition was 1.5%. Next, `Cc1ccc(C(=O)COc2cccc(NC(=O)c3ccco3)c2)cc1`: -0.4%. Next, `CCCN1C2CCCC1CC(NC(=O)c1cccc(OC)c1)C2` (configuration not stated): 0.4%. Next, `COc1ccc(NS(=O)(=O)c2cc(C(=O)Nc3ccccc3C(=O)O)ccc2C)cc1`: 0.6%; `COc1cc2cc(CN(CCN3CCCC3)C(=O)Nc3ccccc3Cl)c(=O)[nH]c2cc1OC`: -2.7%; `O=C(CN1CCCCCC1)Nc1c(Cl)cc(Cl)cc1Cl`: 0%. As for `CN1CCN(c2ccc(NC(=O)c3ccccc3)cc2)CC1`, the inhibition was 1.8%. Next, `CC1CCN(C(=O)c2ccc(S(=O)(=O)Cc3cc(F)ccc3F)c([N+](=O)[O-])c2)CC1`: 0.4%. Then `Clc1ccc(-c2ncc3ccccn23)c(Cl)c1`, with 2.4%.

As for `Cc1cccc2cc3c(N)c(C(=O)N4CCCc5ccccc54)sc3nc12`, the inhibition was 16.3%. Then `COC(=O)CN(c1nc(C)c(Cl)c(OC)n1)S(=O)(=O)c1ccc(C)cc1`, with 1.8%; and `Cc1onc(-c2ccccc2Cl)c1C(=O)NCCn1ccc2ccccc21`, with 2.7%; and `CCCSc1nc2sc3c(c2c(=O)n1-c1ccc(OC)cc1)CCN(C)C3`, with 1.8%.

For the compound `COc1cc(C(=O)NCc2ccc3c(c2)cc(C)n3C)cc(OC)c1OC`, the inhibition is -0.1%. Then `COc1ccc(C2CC(c3cccs3)=NN2c2nc(C)c(C(C)=O)s2)cc1OC` (configuration not stated), with 33.8% (active) and 32.3% (active); and `Cc1ccc(-c2nc(-c3cccnc3)sc2CC(=O)Nc2ccc(C)c(Cl)c2)cc1`, with 7.8%.

On to `CCOc1nnc(C)c2c(C)n(-c3cccc(Cl)c3)nc12`, for which the inhibition is -6.5%. Next, `CCOCCn1c(-c2ccccc2)nc2ccccc21`: -0.1%; `CCN1CCN(C(C(=O)NC2CCCC2)c2cc3c(cc2[N+](=O)[O-])OCO3)CC1` (configuration not stated): -0.8%; `Cc1ccccc1NC(=O)c1cc(S(=O)(=O)Nc2cccc(C(=O)O)c2)ccc1Cl`: -1.4%. Then `CN(C(=O)c1ccccn1)c1nnc(-c2ccccn2)s1`, with -1.1%; and `COc1ccc(N(CC(=O)NCCSCc2cccc(Cl)c2)S(C)(=O)=O)cc1`, with 1%.
